In the supplement of paper PMC11732987, “Enantioselective OTUD7B fragment discovery through chemoproteomics screening and high-throughput optimisation” (Communications Chemistry, 2025):

Key:
Assay in all cases: log2 ratio of Biotin-Ahx-Ub-VS probe labelling (fragment/DMSO); higher = less target engagement (more negative = stronger competition), active = hit call of the paper (q ≤ 0.05, log2 ratio ≤ -1)
Conditions in all cases: compound concentration: 200 uM; treatment time: 3 h
USP34 = USP34 (UniProt Q70CQ2)
In short: (§1)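 HEK293T lysate (495 µg per sample, in Tris/CHAPS/IGEPAL buffer with protease inhibitors) was exposed in triplicate for 3 h to fragment at 200 µM or to vehicle, then to Biotin-Ahx-Ub-VS at 0.5 µM final for 1 h. Labelled DUBs were enriched on NeutrAvidin, digested with LysC and trypsin, and analysed by diaPASEF LC-MS/MS. Spectronaut label-free quantities were normalised to the global median, and values are average log2 ratios of fragment over vehicle from an unpaired t-test. Only proteins with ≥2 unique peptides were used.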

USP36 = molecular target: T1, USP36 (UniProt Q9P275)
T1 sequence (whole entry): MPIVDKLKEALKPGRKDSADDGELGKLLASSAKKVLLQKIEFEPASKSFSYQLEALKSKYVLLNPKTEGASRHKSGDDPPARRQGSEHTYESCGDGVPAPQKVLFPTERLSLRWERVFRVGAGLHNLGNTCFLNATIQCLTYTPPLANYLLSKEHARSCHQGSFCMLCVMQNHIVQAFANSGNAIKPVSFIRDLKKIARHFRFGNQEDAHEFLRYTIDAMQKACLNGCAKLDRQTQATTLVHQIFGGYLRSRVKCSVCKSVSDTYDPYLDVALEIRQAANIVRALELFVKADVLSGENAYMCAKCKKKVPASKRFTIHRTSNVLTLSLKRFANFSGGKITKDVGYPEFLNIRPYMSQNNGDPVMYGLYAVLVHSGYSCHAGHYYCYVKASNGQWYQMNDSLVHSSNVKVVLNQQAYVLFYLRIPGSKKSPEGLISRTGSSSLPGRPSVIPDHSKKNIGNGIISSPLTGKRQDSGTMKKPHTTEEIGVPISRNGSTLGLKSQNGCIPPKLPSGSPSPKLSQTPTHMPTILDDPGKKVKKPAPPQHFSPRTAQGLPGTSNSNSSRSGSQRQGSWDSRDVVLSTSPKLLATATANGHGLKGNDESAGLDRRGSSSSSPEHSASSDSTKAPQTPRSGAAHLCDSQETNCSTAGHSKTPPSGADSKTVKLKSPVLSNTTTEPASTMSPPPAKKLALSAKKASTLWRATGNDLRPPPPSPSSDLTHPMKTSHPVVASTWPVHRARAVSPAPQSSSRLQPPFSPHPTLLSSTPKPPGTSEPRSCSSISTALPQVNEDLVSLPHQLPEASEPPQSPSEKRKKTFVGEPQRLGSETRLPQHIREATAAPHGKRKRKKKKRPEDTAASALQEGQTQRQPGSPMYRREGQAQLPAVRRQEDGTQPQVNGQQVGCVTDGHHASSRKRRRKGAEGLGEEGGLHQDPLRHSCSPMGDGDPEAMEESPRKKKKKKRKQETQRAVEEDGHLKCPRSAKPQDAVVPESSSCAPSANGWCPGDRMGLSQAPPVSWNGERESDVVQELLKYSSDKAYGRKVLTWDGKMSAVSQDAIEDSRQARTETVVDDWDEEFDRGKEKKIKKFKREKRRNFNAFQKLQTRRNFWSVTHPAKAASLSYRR
In short: as §1

USP38 = molecular target: T2, USP38 (UniProt Q8NB14)
T2 sequence (whole entry): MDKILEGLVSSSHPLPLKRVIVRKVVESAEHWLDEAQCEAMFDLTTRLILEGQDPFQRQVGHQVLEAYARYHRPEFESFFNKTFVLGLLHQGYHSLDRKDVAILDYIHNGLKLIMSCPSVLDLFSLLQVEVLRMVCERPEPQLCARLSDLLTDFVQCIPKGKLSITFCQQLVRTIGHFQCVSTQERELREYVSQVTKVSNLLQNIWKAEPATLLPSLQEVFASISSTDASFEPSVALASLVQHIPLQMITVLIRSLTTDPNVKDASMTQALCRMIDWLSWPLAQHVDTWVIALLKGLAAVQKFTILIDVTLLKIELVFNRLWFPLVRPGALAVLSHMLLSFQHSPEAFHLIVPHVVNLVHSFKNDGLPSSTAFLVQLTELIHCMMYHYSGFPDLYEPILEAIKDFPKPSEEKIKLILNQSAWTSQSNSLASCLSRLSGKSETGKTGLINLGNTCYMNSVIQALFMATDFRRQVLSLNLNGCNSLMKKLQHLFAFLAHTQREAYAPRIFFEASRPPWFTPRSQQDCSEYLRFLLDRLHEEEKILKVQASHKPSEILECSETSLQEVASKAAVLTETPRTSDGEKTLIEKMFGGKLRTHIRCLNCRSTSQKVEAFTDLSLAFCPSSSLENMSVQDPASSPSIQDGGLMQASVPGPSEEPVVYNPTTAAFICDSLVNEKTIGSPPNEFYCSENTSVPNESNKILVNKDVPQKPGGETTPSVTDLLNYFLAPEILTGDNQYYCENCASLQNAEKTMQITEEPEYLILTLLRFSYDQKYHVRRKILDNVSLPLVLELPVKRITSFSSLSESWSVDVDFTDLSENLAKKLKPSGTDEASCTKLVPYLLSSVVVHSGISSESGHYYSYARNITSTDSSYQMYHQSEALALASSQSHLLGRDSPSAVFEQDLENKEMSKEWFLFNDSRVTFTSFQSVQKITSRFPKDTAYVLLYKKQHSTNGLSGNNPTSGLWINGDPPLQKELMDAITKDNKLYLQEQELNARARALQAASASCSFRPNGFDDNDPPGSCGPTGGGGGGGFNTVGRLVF
In short: as §1

USP39 = molecular target: T3, USP39 (UniProt Q53GS9)
T3 sequence (whole entry): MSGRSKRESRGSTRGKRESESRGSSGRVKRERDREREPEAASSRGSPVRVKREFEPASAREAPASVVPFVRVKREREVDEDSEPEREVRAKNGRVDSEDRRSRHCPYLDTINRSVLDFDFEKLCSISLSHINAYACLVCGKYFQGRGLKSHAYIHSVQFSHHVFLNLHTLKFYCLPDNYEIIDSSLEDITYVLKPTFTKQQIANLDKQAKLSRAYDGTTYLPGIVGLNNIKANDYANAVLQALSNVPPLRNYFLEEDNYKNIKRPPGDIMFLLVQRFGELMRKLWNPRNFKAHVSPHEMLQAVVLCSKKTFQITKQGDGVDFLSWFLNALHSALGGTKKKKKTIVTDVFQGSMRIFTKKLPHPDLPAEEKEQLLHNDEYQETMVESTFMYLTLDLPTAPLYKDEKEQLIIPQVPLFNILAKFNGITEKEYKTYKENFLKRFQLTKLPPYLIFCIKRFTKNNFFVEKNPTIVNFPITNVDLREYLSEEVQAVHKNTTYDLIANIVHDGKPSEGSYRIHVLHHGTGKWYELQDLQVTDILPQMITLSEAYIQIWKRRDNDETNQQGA
In short: as §1

USP4 = molecular target: T4, USP4 (UniProt Q13107)
T4 sequence (whole entry): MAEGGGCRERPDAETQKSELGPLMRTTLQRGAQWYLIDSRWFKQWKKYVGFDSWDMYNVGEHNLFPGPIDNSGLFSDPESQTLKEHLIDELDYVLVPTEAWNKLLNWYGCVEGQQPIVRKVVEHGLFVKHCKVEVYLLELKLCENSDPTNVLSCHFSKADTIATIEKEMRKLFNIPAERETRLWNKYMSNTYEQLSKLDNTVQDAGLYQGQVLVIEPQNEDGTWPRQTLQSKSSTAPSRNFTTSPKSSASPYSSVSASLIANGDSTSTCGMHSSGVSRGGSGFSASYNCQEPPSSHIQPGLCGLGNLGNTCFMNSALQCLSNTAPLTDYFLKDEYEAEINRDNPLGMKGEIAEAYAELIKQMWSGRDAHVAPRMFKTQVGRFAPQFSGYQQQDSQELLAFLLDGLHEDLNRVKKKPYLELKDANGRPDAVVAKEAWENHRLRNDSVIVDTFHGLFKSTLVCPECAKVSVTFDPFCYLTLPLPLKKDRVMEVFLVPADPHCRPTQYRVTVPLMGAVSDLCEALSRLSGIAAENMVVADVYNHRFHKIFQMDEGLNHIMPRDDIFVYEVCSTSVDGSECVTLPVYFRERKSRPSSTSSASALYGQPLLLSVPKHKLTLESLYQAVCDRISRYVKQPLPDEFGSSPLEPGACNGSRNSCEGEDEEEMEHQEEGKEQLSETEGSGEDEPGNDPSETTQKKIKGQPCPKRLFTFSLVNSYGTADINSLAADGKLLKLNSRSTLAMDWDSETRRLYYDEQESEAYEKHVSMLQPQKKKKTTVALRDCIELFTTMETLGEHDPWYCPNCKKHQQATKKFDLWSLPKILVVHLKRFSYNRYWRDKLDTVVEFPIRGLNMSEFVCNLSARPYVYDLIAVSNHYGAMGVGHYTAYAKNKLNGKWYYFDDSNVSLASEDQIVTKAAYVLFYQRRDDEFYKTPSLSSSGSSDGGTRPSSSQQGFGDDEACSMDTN
In short: as §1

Measured: log2 ratio of Biotin-Ahx-Ub-VS probe labelling

USP34, sequence (Q70CQ2 whole entry, the tested form may be a part): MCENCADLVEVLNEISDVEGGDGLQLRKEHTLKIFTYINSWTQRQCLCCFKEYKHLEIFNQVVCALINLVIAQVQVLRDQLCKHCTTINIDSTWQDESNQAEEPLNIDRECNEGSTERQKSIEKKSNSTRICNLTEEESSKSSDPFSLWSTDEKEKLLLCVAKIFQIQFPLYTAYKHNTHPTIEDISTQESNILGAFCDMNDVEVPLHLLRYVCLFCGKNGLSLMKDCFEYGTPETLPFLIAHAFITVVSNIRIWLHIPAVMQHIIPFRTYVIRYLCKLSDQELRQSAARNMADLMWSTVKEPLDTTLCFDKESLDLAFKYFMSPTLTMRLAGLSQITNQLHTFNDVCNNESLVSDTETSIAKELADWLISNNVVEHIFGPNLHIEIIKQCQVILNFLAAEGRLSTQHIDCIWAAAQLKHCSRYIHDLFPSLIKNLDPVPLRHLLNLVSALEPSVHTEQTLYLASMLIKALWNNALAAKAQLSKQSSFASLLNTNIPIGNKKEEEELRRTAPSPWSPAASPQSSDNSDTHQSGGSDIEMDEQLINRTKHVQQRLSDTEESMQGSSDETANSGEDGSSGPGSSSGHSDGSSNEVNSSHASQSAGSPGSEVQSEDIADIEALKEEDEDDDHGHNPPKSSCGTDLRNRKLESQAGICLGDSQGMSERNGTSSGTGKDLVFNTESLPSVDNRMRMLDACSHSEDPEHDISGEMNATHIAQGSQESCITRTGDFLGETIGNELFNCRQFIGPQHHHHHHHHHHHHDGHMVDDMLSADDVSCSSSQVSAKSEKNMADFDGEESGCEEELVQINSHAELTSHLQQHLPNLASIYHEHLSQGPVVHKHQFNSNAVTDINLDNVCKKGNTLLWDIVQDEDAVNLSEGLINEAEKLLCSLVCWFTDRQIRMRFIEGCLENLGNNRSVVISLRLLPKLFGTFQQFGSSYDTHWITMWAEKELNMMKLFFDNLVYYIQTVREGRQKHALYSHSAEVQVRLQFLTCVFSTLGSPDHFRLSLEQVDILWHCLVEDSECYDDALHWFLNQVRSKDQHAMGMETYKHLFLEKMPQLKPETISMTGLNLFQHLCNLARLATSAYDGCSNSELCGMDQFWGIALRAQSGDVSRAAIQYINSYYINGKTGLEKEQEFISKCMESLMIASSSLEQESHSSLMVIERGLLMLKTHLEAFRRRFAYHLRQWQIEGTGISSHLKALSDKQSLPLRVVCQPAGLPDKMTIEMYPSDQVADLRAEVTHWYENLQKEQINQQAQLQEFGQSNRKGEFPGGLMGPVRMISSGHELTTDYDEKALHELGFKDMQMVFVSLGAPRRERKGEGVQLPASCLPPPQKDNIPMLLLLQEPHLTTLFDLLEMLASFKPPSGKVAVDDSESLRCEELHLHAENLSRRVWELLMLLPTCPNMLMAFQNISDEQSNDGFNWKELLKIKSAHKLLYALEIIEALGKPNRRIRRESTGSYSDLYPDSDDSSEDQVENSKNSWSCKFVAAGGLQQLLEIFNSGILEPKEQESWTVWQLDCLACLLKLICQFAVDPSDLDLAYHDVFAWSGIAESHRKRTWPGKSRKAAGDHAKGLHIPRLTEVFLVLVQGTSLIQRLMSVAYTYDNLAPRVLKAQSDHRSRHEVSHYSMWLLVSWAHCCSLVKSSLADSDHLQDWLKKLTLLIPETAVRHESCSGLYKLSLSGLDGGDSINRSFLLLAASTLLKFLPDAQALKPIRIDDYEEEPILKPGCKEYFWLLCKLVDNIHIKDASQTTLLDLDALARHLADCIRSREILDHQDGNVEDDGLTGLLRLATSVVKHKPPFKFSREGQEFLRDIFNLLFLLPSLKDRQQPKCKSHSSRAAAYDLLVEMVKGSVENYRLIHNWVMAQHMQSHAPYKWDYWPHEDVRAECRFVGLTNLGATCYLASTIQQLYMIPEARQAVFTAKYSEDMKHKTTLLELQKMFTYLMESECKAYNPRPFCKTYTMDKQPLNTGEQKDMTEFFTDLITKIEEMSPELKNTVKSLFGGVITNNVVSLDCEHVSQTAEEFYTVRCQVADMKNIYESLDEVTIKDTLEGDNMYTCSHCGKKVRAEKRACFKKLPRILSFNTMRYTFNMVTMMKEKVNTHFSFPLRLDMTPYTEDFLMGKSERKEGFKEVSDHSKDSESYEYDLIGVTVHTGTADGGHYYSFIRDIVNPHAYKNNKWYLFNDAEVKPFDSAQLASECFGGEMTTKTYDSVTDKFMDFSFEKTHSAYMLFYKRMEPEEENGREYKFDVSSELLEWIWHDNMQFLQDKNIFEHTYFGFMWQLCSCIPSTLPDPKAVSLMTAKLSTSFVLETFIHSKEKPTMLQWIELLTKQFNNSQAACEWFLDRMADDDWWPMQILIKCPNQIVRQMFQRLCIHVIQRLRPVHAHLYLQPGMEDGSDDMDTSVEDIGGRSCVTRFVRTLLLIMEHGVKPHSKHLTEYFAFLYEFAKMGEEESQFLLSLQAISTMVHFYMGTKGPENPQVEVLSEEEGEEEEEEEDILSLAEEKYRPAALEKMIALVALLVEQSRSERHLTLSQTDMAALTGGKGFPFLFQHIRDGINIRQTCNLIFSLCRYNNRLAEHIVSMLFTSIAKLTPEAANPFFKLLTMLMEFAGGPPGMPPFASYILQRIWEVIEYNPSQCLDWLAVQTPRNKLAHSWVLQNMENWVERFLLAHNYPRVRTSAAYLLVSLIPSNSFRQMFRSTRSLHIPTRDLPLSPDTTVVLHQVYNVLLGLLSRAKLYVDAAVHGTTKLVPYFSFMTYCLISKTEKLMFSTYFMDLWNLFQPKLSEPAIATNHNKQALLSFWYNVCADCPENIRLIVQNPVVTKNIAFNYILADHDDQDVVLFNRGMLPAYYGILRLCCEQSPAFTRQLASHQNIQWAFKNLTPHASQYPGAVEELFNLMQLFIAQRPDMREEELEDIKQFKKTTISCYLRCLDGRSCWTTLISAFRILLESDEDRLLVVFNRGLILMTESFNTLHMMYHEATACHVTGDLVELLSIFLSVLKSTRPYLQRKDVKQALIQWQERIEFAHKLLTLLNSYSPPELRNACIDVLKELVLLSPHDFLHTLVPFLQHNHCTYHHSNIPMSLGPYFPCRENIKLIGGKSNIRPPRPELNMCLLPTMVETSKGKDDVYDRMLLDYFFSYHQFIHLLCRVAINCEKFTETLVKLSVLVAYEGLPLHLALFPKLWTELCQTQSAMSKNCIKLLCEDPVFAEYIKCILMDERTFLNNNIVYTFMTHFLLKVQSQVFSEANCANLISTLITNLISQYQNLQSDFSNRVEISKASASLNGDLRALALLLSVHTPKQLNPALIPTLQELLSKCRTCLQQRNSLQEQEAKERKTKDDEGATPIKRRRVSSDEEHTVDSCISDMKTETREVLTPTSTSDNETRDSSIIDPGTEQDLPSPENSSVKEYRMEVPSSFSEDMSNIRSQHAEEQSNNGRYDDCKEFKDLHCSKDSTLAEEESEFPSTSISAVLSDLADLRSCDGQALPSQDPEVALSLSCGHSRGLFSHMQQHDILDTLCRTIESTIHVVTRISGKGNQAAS

CC1CN(c2ccc(NC(=O)CCl)cc2)CC(C)O1 (stereo not given)
inactive: USP34 -0.087 | USP36 -0.162 | USP38 0.0369 | USP39 0.216 | USP4 -0.104
